Assay outcomes (PubChem)
This is a sample that favours compounds with a hit; in the whole collection about 5.9% have one here.
LANA-H2A inh = blocks KSHV LANA binding to histone H2A/H2B; 320,000 compounds, 0.6% hits; inhibition, % (concentration not given with the values); cell-free LANA-H2A/H2B peptide, fluorescence polarization; in the data active = inhibition mostly above about 10%, no sharp cut-off; inactive = mostly below about 6.7%
ALR inh = human ALR oxidase inhibition via reduced H2O2; AID 485317; P55789; inhibition, % (no concentration beside the values); purified ALR, DTT oxidation, H2O2 HRP-luminol luminescence; 290,000 compounds, 3.8% hits;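 active = mean replicate inhibition above about 79%, with every replicate also reaching it, limit read from the data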
Target sequence (P55789 whole entry, looked up): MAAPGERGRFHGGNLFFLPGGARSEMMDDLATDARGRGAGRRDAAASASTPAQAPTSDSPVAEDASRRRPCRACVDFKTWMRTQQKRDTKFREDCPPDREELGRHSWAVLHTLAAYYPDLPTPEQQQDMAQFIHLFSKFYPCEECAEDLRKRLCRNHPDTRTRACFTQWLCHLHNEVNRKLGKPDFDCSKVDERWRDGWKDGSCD
rCAG RNA binder = binds r(CAG) RNA repeats; r(CAG) RNA repeat, TO-PRO-1 dye displacement fluorescence; inhibition, % at 3 µM; 370,000 compounds, 1.3% hits; AID 651821;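 active = inhibition above the plate cutoff, the mean of all test compounds on that plate plus 3 SD, cut at about 35% in these data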;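 note: higher means more dye released from RNA so lower well fluorescence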
ABHD5 PLIN5 PPI = blocks binding of human ABHD5 to perilipin-5; Q00G26+Q8WTS1; inhibition, % at 4 µM; Split G. princeps luciferase complementation, luminescence, 4 h; AID 602281; 360,000 compounds, 0.78% hits;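 active = inhibition above the mean inhibition across every tested compound plus 3 SD, cut at about 22% in these data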
Rtt109 Vps75 = C. albicans Rtt109 histone acetyltransferase inhibition; Q5AAJ8; purified Rtt109/Vps75, ThioGlo CoA-SH fluorescence, 4 h; inhibition, % at 34.9 µM; 330,000 compounds, 0.16% hits;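 active = inhibition of at least 50% in every replicate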
PRMT1 inh = PRMT1 (human) inhibition, primary screen. recombinant PRMT1, activity-based probe fluorescence polarization. Q99873. 370,000 compounds, 1.3% hits. inhibition, % at 2.79 µM;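 active = inhibition above about 21% made by adding two undisclosed values, limit read from the data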
Target sequence (Q99873 whole entry, looked up): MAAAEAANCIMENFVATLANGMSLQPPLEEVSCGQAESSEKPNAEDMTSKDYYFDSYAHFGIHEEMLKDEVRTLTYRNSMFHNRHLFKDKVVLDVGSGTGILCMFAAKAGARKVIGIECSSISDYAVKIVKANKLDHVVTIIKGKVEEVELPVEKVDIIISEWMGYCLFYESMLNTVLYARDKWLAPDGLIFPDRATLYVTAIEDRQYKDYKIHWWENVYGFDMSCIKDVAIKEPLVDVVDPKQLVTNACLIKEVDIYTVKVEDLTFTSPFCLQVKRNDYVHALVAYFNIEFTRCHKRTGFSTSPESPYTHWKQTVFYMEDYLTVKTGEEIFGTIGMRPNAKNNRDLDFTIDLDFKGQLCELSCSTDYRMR
Large screens that a line does not name were inactive; ! = not active in a repeat.

COc1ccc(OCC(=O)N/N=C/c2ccc(N(C)C)cc2)cc1	ALR inh 98
COC(=O)c1ccc(NC(=O)CSc2nc(=O)cc(N)n2-c2ccccc2)cc1	ALR inh 98.9
C=CCOc1ccc(/C=C2\SC(=S)N(C(C(=O)O)c3ccccc3)C2=O)cc1 (centres undefined)	none (no result: LANA-H2A inh, ALR inh)
O=C1N=c2ccccc2=C1c1sc(=S)n(NC(=O)c2cccc(O)c2)c1O	none (no result: LANA-H2A inh, ALR inh)
Nc1[nH]c(C(=O)c2ccccc2)c(-c2cccc(C(F)(F)F)c2)c1C(=O)NCCc1c[nH]c2ccccc12	none (no result: LANA-H2A inh, ALR inh, ABHD5 PLIN5 PPI, Rtt109 Vps75)
COc1cc(NC(=O)C2CCCN(S(=O)(=O)c3ccc(C)cc3)C2)cc(OC)c1 (centres undefined)	none (no result: LANA-H2A inh, ALR inh, ABHD5 PLIN5 PPI, Rtt109 Vps75)
CS(=O)(=O)NCCSCc1ccco1	Rtt109 Vps75 53
COc1cc(/C=N/O)cc(Br)c1OC	ALR inh 89.8
O=C(c1ccc(-c2ccccc2)c(F)c1)C1CCCN(C(=O)c2cncs2)C1 (centres undefined)	LANA-H2A inh 14 (no result: ALR inh)
N#CCCCc1cn(-c2ccc(-c3noc4c3C(=O)N(CC(=O)N3CCOCC3)CC4)cc2)nn1	none (no result: LANA-H2A inh, ALR inh, ABHD5 PLIN5 PPI, Rtt109 Vps75)
COc1ccc(C(=O)O)cc1S(=O)(=O)Nc1ccc(N2CCCCC2)cc1	ALR inh 96
COC(=O)[C@@]12CCCCC=C1N(CCc1ccc(Cl)cc1)C(=O)[C@H]2CC(=O)NCCC(C)C	none (no result: LANA-H2A inh, ALR inh, ABHD5 PLIN5 PPI, Rtt109 Vps75)
O=C(CCl)Nc1ccc(N2CCCCCC2)cc1	ALR inh 99
O=C(NNC(=S)NC(=O)c1ccco1)c1ccc(F)cc1	ALR inh 97
C=CCN(CC=C)C(=S)Nc1ccc2nsnc2c1	PRMT1 inh 28 (no result: Rtt109 Vps75)
CN(C)CCNC(=O)C1CC(=O)N(c2ccc(F)c(Cl)c2)C1 (centres undefined)	LANA-H2A inh 94
CCOC(=O)c1c(-c2ccc(C)o2)csc1NC(=O)CSc1nncs1	ABHD5 PLIN5 PPI 47
CCNC(=O)C1(C)CCN(C(=O)c2cc(OC)c(OC)c(OC)c2)C1 (centres undefined)	none (no result: LANA-H2A inh, ALR inh, Rtt109 Vps75)
COc1ccc(N2CCN(CCCNC(=O)CCCn3c(=O)[nH]c4ccsc4c3=O)CC2)cc1	ALR inh 93
C=Cc1cc2c(cc1O)CCC1C2CCC2(C)C(O)CCC12 (centres undefined)	none (no result: LANA-H2A inh, ALR inh)
Cc1ccc(NC2CCCN(C(=O)c3ccccc3N3CCOCC3)C2)cc1C (centres undefined)	ALR inh 99
CC(=O)c1ccc(NC(=O)CSc2nc(=O)cc(N)n2-c2ccccc2)cc1	ALR inh 98.6
COc1cccc(CN2CCC2(C)C(=O)Nc2cccc(Oc3ccccc3)c2)c1OC (centres undefined)	none (no result: LANA-H2A inh, ALR inh, Rtt109 Vps75)
Clc1ccc(/C=N\Nc2ccccc2)cc1	ALR inh 98.6
CCCCNC(=O)c1ccc(CS(=O)(=O)c2ccc(C)cc2)o1	ALR inh 79
CC(C)CC(=O)N1CCc2cc(S(=O)(=O)N(C)Cc3ccco3)ccc21	none (no result: LANA-H2A inh, ALR inh, ABHD5 PLIN5 PPI, Rtt109 Vps75)
O=C(O)c1ccc(COc2c(F)c(F)c(F)c(F)c2F)o1	ALR inh 96.0
COc1cc(OC)cc(C(=O)NNC(=S)NC(=O)c2cccnc2)c1	ALR inh 98
O=C(NNC(=S)NC(=O)c1ccccc1)c1cccnc1	ALR inh 98
CC(C)Cc1ccc(CN2CCCC(NC(=O)c3ccoc3)C2)cc1 (centres undefined)	none
COC(=O)[C@]12C[C@H](CC(=O)N3CCN(C(=O)c4ccco4)CC3)C(=O)N(Cc3ccc(Cl)cc3Cl)C1=C[C@H](C(C)(C)C)O[C@@H]2C	none (no result: LANA-H2A inh, ALR inh, ABHD5 PLIN5 PPI, Rtt109 Vps75)
S=c1[nH]nc(-c2ccco2)n1C1CCCCC1	ALR inh 94.9
COCc1nnc(NS(=O)(=O)c2ccc(NC(C)=O)cc2)s1	none
CC(C)CCN1CCN(C2CCN(c3ccccc3)CC2)CC1CCO (centres undefined)	ALR inh 98
O=C(Nc1ccc(Cl)c(Cl)c1)N[C@@H]1CC[C@@H](CCn2cc(C3CCCCC3)nn2)O[C@@H]1CO	none (no result: LANA-H2A inh, ALR inh, Rtt109 Vps75)
CC(=O)c1ccc(N/N=C2/CCCNC2=O)cc1	ALR inh 99.4
COC(=O)NCC(c1cccnc1)N1CCN(c2ccccc2)CC1 (centres undefined)	ALR inh 89
CC(=O)C1=CCC(c2ccc(Cl)cc2)N(S(=O)(=O)c2ccc(C)cc2)C1 (centres undefined)	none (no result: LANA-H2A inh, ALR inh, Rtt109 Vps75)
CCN(C(=O)[C@@H](C)[C@@H](O)c1ccc2ccccc2c1)c1ccccc1	none (no result: LANA-H2A inh, ALR inh, ABHD5 PLIN5 PPI, Rtt109 Vps75)
Cc1ccccc1CN1CCCCC(NC(=O)Nc2cccc([N+](=O)[O-])c2)C1=O (centres undefined)	none (no result: LANA-H2A inh, ALR inh, ABHD5 PLIN5 PPI, Rtt109 Vps75)
O=C1NC(Cc2ccccc2)c2nc3cc(Cl)ccc3c(=O)n2-c2ncccc21 (centres undefined)	none (no result: LANA-H2A inh, ALR inh, Rtt109 Vps75)
Cc1cc(N/N=C/c2ccc(O)cc2)c2cccc(C)c2n1	ALR inh 99.5
O=C(c1ccccc1N1CCOCC1)N1CCCC(Nc2ccc(F)cc2)C1 (centres undefined)	ALR inh 98
COc1ccc(C(=O)NNC(=S)NC(=O)c2ccc(Br)o2)cc1OC	ALR inh 86
CC(C)N(C(=O)Nc1ccc2nsnc2c1)C(C)C	PRMT1 inh 25 (no result: ABHD5 PLIN5 PPI, Rtt109 Vps75)
O=C(N/N=C/c1ccc(O)cc1)c1csc2ccccc12	ALR inh 98
C=CC[C@]1(O)C(=O)N(c2ccccc2)c2ccccc21	none (no result: LANA-H2A inh, ALR inh, ABHD5 PLIN5 PPI, Rtt109 Vps75)
CCCC(=O)Nc1ccc(N2CCCCC2)cc1	ALR inh 82
CCCCCC(=O)N/N=C/c1ccc(N(C)C)cc1	ALR inh 90
O=C(N/N=C/c1ccc(O)c(Br)c1)c1cc2c(ccc3ccccc32)o1	none
COc1ccc(C(=O)NNS(=O)(=O)c2ccccc2)cc1	none (no result: LANA-H2A inh, ALR inh)
O=Cc1cn(CCC(=O)O)nc1-c1cccc(Br)c1	none
Cc1ccc(OCC(=O)Nc2ccc(S(=O)(=O)Nc3ccccn3)cc2)c(C)c1	none
C[C@@H]1CN([C@@H](C)CO)C(=O)CCCn2cc(nn2)CO[C@H]1CN(C)C(=O)Nc1ccc(-c2cccs2)cc1	none (no result: LANA-H2A inh, ALR inh, ABHD5 PLIN5 PPI, Rtt109 Vps75)
O=C(O)C1(Nc2ccc([N+](=O)[O-])cc2[N+](=O)[O-])CCCC1	PRMT1 inh 23 (no result: LANA-H2A inh, ALR inh)
Nc1ccc(Oc2ccc(Br)cc2)cc1	none
CCOC(=O)C1CCN(C2CC(=O)N(c3cccc(Cl)c3)C2=O)CC1 (centres undefined)	PRMT1 inh 22
C=CCNC(=S)Nc1ccc(C(N)=O)cc1	none (no result: Rtt109 Vps75)
CCC(c1nc2ccccc2[nH]1)n1c(-c2ccnc(Cl)c2)nc2ccccc21 (centres undefined)	none (no result: LANA-H2A inh, ALR inh, Rtt109 Vps75)
COCCN1C(=O)/C(=C2/C(=O)N(CC(=O)Nc3ccccc3Cl)c3ccccc32)SC1=S	none
O=C(CSc1nnc(-c2ccccn2)o1)Nc1ccccc1Cl	ALR inh 99 (no result: Rtt109 Vps75)
Cc1ccsc1/C=C1/SC(=O)N(CC(=O)N2CCOCC2)C1=O	none
COc1cccc(C(O)c2nc(-c3cccc(C(F)(F)F)c3)cs2)c1 (centres undefined)	none (no result: LANA-H2A inh, ALR inh, Rtt109 Vps75)
CC1=C/C(=N\OC(=O)/C=C/c2ccccc2)C(C)=CC1=O	ALR inh 95
CCCc1ccc(C(=O)CCC(=O)O)cc1	LANA-H2A inh active
O=C(Cn1cc(C(=O)C(=O)N2CCOCC2)c2ccccc21)Nc1cccc(C(F)(F)F)c1	none (no result: LANA-H2A inh, ALR inh, Rtt109 Vps75)
CCOc1ccccc1Nc1nc2ccccc2[nH]1	ALR inh 96
